# Laboratory results: PubChem BioAssay (NCI)
# About 83,000 compounds went through this panel and 20% of them were active in at least one assay; those are over-represented in the sample as a whole.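 In brief: 96-well plates, 48 h treatment, single concentration, percent growth endpoint.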 Values without a mark were called inactive. The source made the active and inactive calls. The calls were made as follows: active = growth percent below 10; inactive = the rest.
# What was measured:
# Experiment in all cases: NCI-60 one-dose screen, 48 h (100 = growth as untreated, 0 = no growth, -100 = all killed)
# Settings in all cases: 10 µM unless noted
# NCI-H23 lung = system: NCI-H23 lung
# NCI-H226 lung = system: NCI-H226 lung
# NCI-H322M lung = system: NCI-H322M lung
# HOP-62 NSCLC = system: HOP-62 NSCLC
# NCI-H460 lung = system: NCI-H460 lung
# HOP-92 NSCLC = system: HOP-92 NSCLC
# NCI-H522 lung = system: NCI-H522 lung
# A549/ATCC NSCLC = system: A549/ATCC NSCLC
# 786-0 renal = system: 786-0 renal
# COLO 205 colon = system: COLO 205 colon
SMILES,growth (NCI-H23 lung),growth (NCI-H226 lung),growth (NCI-H322M lung),growth (HOP-62 NSCLC),growth (NCI-H460 lung),growth (HOP-92 NSCLC),growth (NCI-H522 lung),growth (A549/ATCC NSCLC),growth (786-0 renal),growth (COLO 205 colon)
O=C(Nc1ccc(-c2nc(-c3cccc(OCCN4CCOCC4)c3)c(-c3ccnc(Br)c3)[nH]2)cc1)c1ccccc1,13.3%,52.8%,47.4%,-1.45% (active),7.26% (active),23.2%,40.7%,21.9%,-39.4% (active),-25.2% (active)
O=C(Nc1nc2ccc(F)cc2s1)c1cccnc1Nc1ccc(Cl)cc1Cl,7.18% (active),52.6%,3.83% (active),63.5%,5.22% (active),-6.79% (active),31.8%,17%,45.8%,2.35% (active)
COc1cccc2nc3n(c12)C(c1c(F)cccc1F)SC3 (stereo not given),94.8%,82.7%,102%,104%,99%,46.4%,80.4%,98%,101%,106%
COc1nc2ccccc2cc1-c1nc2c(cnn2-c2ccccc2)c(=O)[nH]1,46.2%,73.3%,82.1%,44.2%,24.4%,64.6%,21.6%,50.2%,61.9%,32.6%
COc1ccc(-c2conc2-c2ccccc2)cc1,29.1%,70.5%,46.3%,42.4%,7.41% (active),71.4%,-6.84% (active),23.3%,27%,-7.37% (active)
O=C(CCCCCCSc1nc(-c2ccccc2)cc(-c2ccccc2)n1)NO,27.6%,56%,45%,29.5%,24.4%,7.75% (active),-0.297% (active),27.4%,65%,25.7%
O=C(N/N=C/[C@@H](O)[C@H](O)[C@H](O)CO)c1ccc(NC(=O)c2cccnc2)cc1,107%,99.9%,104%,102%,108%,103%,99.3%,101%,106%,107%
O=C1c2cccc3cccc(c23)C(=O)N1Nc1nc(NC2CCCCC2)nc(N2CCOCC2)n1,95.4%,98%,93.4%,91.3%,102%,86.3%,93.5%,95%,104%,107%
O=c1c2cc(F)cc(Cl)c2sc2c(NCCCNCCO)nc3ccccc3c12,89.9%,106%,89.8%,90.1%,10.3%,65.6%,92.4%,83.7%,81.7%,73.5%
CSc1nc2ccc(C)cc2cc1/C=N/O,99.4%,76.7%,94.3%,82.8%,91.1%,72.2%,75.7%,71.8%,89.9%,102%
COc1ccc(C(=O)COC(=O)[C@H](C[Se][Se]C[C@H](NC(=O)c2ccc(Br)cc2F)C(=O)OCC(=O)c2ccc(OC)cc2)NC(=O)c2ccc(Br)cc2F)cc1,-50.3% (active),-69.5% (active),0.597% (active),-72.4% (active),-36.6% (active),-27.9% (active),-69.5% (active),-3.84% (active),-95.8% (active),-45.6% (active)
O=C(Nc1c2ccccc2nc2ccccc12)c1ccccc1CN1C(=O)c2ccccc2C1=O,28.6%,40.2%,21%,37.4%,3.79% (active),38.5%,23.7%,18.8%,38.9%,9.84% (active)
COc1ccc2c(c1OC)C(=O)O[C@H]2[C@H]1c2c(cc3c(c2OC)OCO3)CCN1C,92.5%,99.6%,104%,98.1%,105%,97%,92%,101%,99.5%,104%
CC(=O)N1N=C(c2ccc(Nc3nc(Nc4ccc(F)cc4)nc(Nc4ccc(Cl)cc4)n3)cc2)CC1c1ccc(Cl)cc1 (stereo not given),84.6%,83.8%,85.3%,84.1%,107%,64.1%,73.2%,92.5%,98.2%,94.3%
